Data from the supplement of paper PMC11417369.
± gives the standard deviation of the averaged measurements. The full ranking holds about 25,000 sequences; the median of “ln(normalized median fluorescence intensity)” is about 8.9, and the highest 2% start at about 10. The full list was thinned out, with the highest values kept by preference.

test system: PfAP2-LT AP2 domain (GST-tagged); assay: gcPBM binding intensity (ln(normalized median fluorescence intensity)); higher = stronger DNA binding
Summary of the method: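 Using an Agilent 4 × 180k array, primer-extended double-stranded 36-bp intergenic genomic probes and negative controls were exposed for 1 h to GST-fused P. falciparum DNA-binding domains expressed in E. coli. Binding was carried out in 1× PBS with 1% milk, 0.2 mg/ml BSA, 0.5% salmon testes DNA and 0.03% Triton X-100, and protein was detected with Alexa488 anti-GST antibody and a 488 nm scan. Binding intensity is the highest Masliner-normalised natural-log median intensity across replicate spots of either probe orientation.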

Sequence | gcPBM binding intensity (ln)
AAATTTGGCAAACACACACACACACCCACAGAGACA [CACACA_site4490] | 10.2 ± 0.13
AGGGACATATATATCACACACAAAAATTAGTCCCTT [CACACA_site2778] | 9.39 ± 0.44
CCAACATGCCCACGCACACACAAAAAAAGCATGCAT [CACACA_site4217] | 9.51 ± 0.4
TATATAAATGGACACACACACACCTTATAATTATTA [CACACA_site6093] | 10 ± 0.38
TATATAAATAGACACACACACACATATAAATAAATA [CACACA_site7855] | 10 ± 0.34
ATCGTAGTATAATATGAACACACACCCACCCACAAA [CACACA_site8616] | 9.71 ± 0.29
AGCACGCACAGACACACACACATATTTATATTTATA [CACACA_site6291] | 9.72 ± 0.39
AAAAAAAAAAGAAACACACACATATATATATATAAT [CACACA_site5052] | 9.44 ± 0.35
CATACCTATAGACACACACACACACGCACGCACAAA [CACACA_site6374] | 10 ± 0.18
TAAAAAAAAACATGATGTACATAAAATTTTTTACTT [XGTACX_site7056] | 8.59 ± 0.47
ATAAATAAAAACACAAAACAAAACAAAACAAAACAA [CACACA_negctrl_site1257] | 8.82 ± 0.4
TAAATAAATACATACACACACATACAGATATATATA [CACACA_site5690] | 9.62 ± 0.26
CATAGGAACATAAGTTGTACGCTATACATACAACAT [XGTACX_site1054] | 9.05 ± 0.45
TATATATATTTATGTTGTACAAAATATTATTACGTA [XGTACX_site5384] | 8.57 ± 0.36
CACACGCACGAACACACACACACACGCACGCACATA [CACACA_site6305] | 10.4 ± 0.13
GATGAAAATAGAAATACACACTAAAAAATAAAATTA [CACACA_site4764] | 8.85 ± 0.52
AAAAAATCAAAACACACACACACACCCAAAAAAAAA [CACACA_site1444] | 10.2 ± 0.37
ATATTTAGGAAAAATAGTACACATTTAAATAATAAT [XGTACX_site7989] | 8.68 ± 0.47
AAAAAAAAAAGACACACACACACACGGAGATATATA [CACACA_site6216] | 10.4 ± 0.19
TACATACATAAACACACACACACATATATATATATA [CACACA_site8953] | 10.2 ± 0.23
AAAAAAAAAAAAAAAAAAAAATATATATATATATAT [GTGCAC_negctrl_site426] | 9.67 ± 0.085
TAATAATACCCAAGCACACACACACCCATATATATA [CACACA_site4831] | 10.1 ± 0.33

Sequence | gcPBM binding intensity (ln)
TAATATAAAGAAAAGGAACACACAAATATATATATA [CACACA_site8049] | 9.04 ± 0.38
ACAAGACAGATATATACACACATACATACATACATA [CACACA_site7472] | 9.43 ± 0.37
AATATAAGCAAATACACACACACATATATATATATA [CACACA_site3805] | 10.29 ± 0.035
CCTTTAAGCAAAAACACACACACATATTTATTTATA [CACACA_site6294] | 9.41 ± 0.3
TAGTATAATATGAACACACACACACCGACAAAAAAA [CACACA_site5151] | 9.96 ± 0.2
TCATCATATTATATATGTACATATATAATAATTTAT [XGTACX_site1625] | 8.62 ± 0.42
AAAAAAAAAAAAAACACACACACAAAATAAACAAAC [CACACA_site2720] | 9.66 ± 0.44
TAAAACAAAATGGTAACACACACATATATATATATA [CACACA_site8590] | 9.87 ± 0.15
ATAATATTGTGGTATACACACCTTACAAAAAGGTAC [CACACA_site5582] | 8.96 ± 0.42
ATATTTATGGAATATACACACATGTATAATTACATA [CACACA_site7045] | 8.83 ± 0.4
TAAATGTCTTCAATGAAGTGGAAATGCTGTTATATA [CACACA_negctrl_site1155] | 8.54 ± 0.31
TACACAAAAATAAACACACACACATATATATATATA [CACACA_site1000] | 9.79 ± 0.23
AAAAAAAATAAACACACACACATACCCATAAATATA [CACACA_site5980] | 10 ± 0.13
CATATATATAAATACACACACACACCCCTTATAATT [CACACA_site4064] | 10.2 ± 0.15
AAAAAAAAAAAACACACACACACACTAATACATACA [CACACA_site8135] | 10.1 ± 0.12
TGGTATATATTTCCTTGTACATATAATATATATTGT [XGTACX_site3961] | 8.94 ± 0.51
AAACAAAAAATATATACACACTAAACATAAAAAAAA [CACACA_site4185] | 9.02 ± 0.46
TCTTTATCTTCTTATACACACATTTATTAAAAAAAA [CACACA_site445] | 8.55 ± 0.4
ATTTTTTCTTATAAAAAAGAAAAAGAAAAAGAAAAA [CACACA_negctrl_site1216] | 8.02 ± 0.42
TAAAATAAAACAAACACACACACACCGACACAAAAA [CACACA_site5993] | 10.1 ± 0.035
TTTTGAAGCTTTAAAACATATATATATATATATATA [CACACA_negctrl_site184] | 9.75 ± 0.41
TATTTATTAATATGTACACACATCAACCATATTAAC [CACACA_site7001] | 9.04 ± 0.29
